# Compound activity (PubChem)
# Rows were chosen to be rich in hits. Some 12% of all compounds tested hit in one or more screens of this group.
# HP1b chromo inh = inhibitors of HP1-beta chromodomain binding to methylated histone tails. AlphaScreen HP1-beta / biotin-H3K9me3 peptide binding. AID 540317. Potency, µM (series often up to 114 µM), for the others: at the highest dose activity change, negative = inhibition, actives largely listed as inhibitors. hit rate 0.56% among 390,000. P83916; further: nearly all actives have a fitted effect of over 70% in size
#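 AlphaScreen: HP1-beta (50 nM) preformed 30 min with biotin-H3(1-18)K9me3 peptide (50 nM) in PBS pH 7.4, 0.01% Tween-20. Compound added for 30 min at RT, then streptavidin donor/nickel chelate acceptor beads (10 ug/mL) for 30 min.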
# L3MBTL1 inh = L3MBTL1 (human) inhibition; Potency, µM (doses to about 57.1 µM), inactives show top-dose activity, negative = inhibition, usual class: inhibitors; AlphaScreen L3MBTL1–H3K9me1 peptide binding; Q9Y468; hit rate 0.66% among 230,000; AID 485360; further: on the % scale 0 is the no-effect control and ±100 the full control effect; nearly all actives have a fitted effect of over 60% in size
#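 AlphaScreen proximity signal between nickel-chelate acceptor and streptavidin donor beads (final 10 ug/mL) reports binding of 50 nM L3MBTL1 to 75 nM biotin-H3 K9me1 peptide; complex incubated with compounds 30 min at room temperature; cefsulodin titration as control.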
# BAZ2B block = inhibitors of human BAZ2B bromodomain. hit rate 4.4% among 360,000. Q9UIF8. AID 504333. Potency, µM (doses to about 114 µM), for the others: top-dose activity change, negative = inhibition, most hits filed as inhibitors. AlphaScreen BAZ2B-H3K14Ac peptide displacement; further: on the % scale 0 is the no-effect control and ±100 the full control effect; nearly all actives have a fitted effect of over 60% in size
#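 AlphaScreen displacement: compounds (up to 110uM) incubated 30 min at room temperature with a preformed 50 nM BAZ2B/50 nM biotinylated H3K14Ac peptide complex in PBS pH 7.4 with Tween-20. Donor and acceptor beads at 10 ug/mL final added, 20 min light-protected before reading.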
# G9a block = inhibitors of human histone lysine methyltransferase G9a. G9a H3K9 monomethylation, AlphaScreen, 2 h. Potency, µM (doses to about 102 µM), inactives show at the top dose activity, negative = inhibition, actives largely listed as inhibitors. hit rate 8.8% among 350,000; further: on the % scale 0 is the no-effect control and ±100 the full control effect; nearly all actives have a fitted effect of over 75% in size
#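 G9a (20 nM) preincubated 15 min RT with compounds, then 500 nM biotinylated H3K9 peptide and 20 uM SAM added; 2 h RT reaction. Monomethyl-H3K9 product detected by AlphaScreen with anti-H3K9me1 antibody, streptavidin donor and anti-rabbit IgG acceptor beads.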
# JMJD2A Tudor = blocks the human JMJD2A Tudor domain | AlphaScreen JMJD2A-Tudor / H3K4me3 peptide binding | Potency, µM (doses to about 114 µM), without a hit: top-dose activity change, negative = inhibition, hits mostly inhibitors | hit rate 4.4% among 390,000; further: on the % scale 0 is the no-effect control and ±100 the full control effect; nearly all actives have a fitted effect of over 50% in size
# Target sequence (O75164 whole entry, looked up, the tested form may be a part): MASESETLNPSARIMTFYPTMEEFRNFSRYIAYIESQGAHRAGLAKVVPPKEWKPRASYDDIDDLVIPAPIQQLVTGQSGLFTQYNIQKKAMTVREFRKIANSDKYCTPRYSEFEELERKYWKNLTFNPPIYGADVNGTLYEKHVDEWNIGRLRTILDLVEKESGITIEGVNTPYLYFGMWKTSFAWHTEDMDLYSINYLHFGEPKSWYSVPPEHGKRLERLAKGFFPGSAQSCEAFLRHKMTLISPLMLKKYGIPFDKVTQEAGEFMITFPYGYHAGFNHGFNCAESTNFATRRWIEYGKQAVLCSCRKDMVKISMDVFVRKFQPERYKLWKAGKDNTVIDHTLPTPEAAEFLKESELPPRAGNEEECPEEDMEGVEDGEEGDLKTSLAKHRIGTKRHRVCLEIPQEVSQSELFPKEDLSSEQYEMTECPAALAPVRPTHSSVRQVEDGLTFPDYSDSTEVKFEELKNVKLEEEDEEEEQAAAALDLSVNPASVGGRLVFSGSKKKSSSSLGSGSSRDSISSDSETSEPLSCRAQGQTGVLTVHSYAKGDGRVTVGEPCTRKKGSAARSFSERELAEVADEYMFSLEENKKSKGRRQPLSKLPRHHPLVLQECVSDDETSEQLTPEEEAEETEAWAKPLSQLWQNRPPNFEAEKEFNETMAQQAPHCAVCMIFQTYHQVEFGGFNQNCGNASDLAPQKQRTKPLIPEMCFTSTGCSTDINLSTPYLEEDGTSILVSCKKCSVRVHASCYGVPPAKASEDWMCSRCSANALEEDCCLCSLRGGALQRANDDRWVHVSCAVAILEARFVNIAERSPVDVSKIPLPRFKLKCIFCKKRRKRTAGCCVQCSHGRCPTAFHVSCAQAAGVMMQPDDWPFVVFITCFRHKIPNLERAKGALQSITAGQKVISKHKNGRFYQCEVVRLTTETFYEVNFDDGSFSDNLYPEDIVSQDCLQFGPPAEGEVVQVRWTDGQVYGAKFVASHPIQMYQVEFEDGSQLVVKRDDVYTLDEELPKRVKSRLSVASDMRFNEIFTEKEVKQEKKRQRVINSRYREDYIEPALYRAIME
# Sfp inh = Sfp phosphopantetheinyl transferase inhibition. Q9F4F7. Biochemical Sfp PPTase activity, qHTS. Potency, µM, inactives show largest response in the series, negative = inhibition, hits mostly inhibitors. hit rate 3.5% among 310,000;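 further: the enzyme is Sfp with the accession as filed and its product quenches rhodamine fluorescence; 0% = enzyme reaction without inhibitor and -100% = no enzyme wells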
#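 Step 1, compound plus 15 nM Sfp-PPTase, 15 min, room temperature. Step 2, add rhodamine-CoA (5 uM) and BHQ-2-YbbR (12.5 uM). Step 3, read 525/598 nm fluorescence at 0 and 30 min.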
# An asterisk follows results filed as active; ? = inconclusive; nt = no result shown; ! = a repeat was not active; [ ] = remark or other dose. The call rests on the fitted dose curve; in most records, active means well fitted curve in the direction sought with a large enough effect; inconclusive means small, poorly fitted or top-dose-only effect, or another doubt; inactive means no such curve, though single readings can be large; an effect the other way counts as inactive or inconclusive. Potency means the concentration at half of the fitted maximal effect.
SMILES,HP1b chromo inh,L3MBTL1 inh,BAZ2B block,G9a block,JMJD2A Tudor,Sfp inh
Cc1ccc(S(=O)(=O)N2CCC(C(=O)C3C(=O)CC(C)(C)CC3=O)CC2)cc1,-11%,nt,-12%,-3%,-4%,-3%
COc1cc(/C=C2\C(=N)N3N=C(C)SC3=NC2=O)cc(OC)c1OCCOc1ccccc1C,-7%,0%[2.29 µM],-9%,12%[0.501 µM],-27%,2%
C[C@H]1Cc2c(-c3ccccc3)nc3c(c2CO1)CN(C(=O)NCCc1c[nH]c2ccccc12)CC3,nt,nt,nt,nt,nt,18%
CCc1ccccc1N1CC23C=CC(O2)C(C(=O)O)C3C1=O (stereo unspecified),10%,47%,-5%,-23%[59 µM],22µM*,14%
Cc1cc(NC(=O)c2cccc(S(=O)(=O)N3CC(c4ccccc4)CC3=O)c2)no1 (stereo unspecified),17%,-6%,-1%,-8%[59 µM],-24%,32%
O=C(O)c1cccc2cc(-c3ccccc3)oc(=O)c12,32%,nt,-8%,2%,-14%,11%
COc1ccc(S(=O)(=O)N(C)C)cc1NC(=O)[C@H](Cc1ccccc1)N1C(=O)c2ccccc2C1=O,37%,?,3%,50µM*,-7%,15%
CCN(c1ncnc2c1cnn2-c1cc(Cl)ccc1C)C1CCCCC1,49%,nt,14%,0%[59 µM],-9%,nt
Cc1ccc(S(=O)(=O)c2c(O)cc(C)c(NS(=O)(=O)c3ccc(Br)cc3)c2C)cc1,-9%,nt,-31%,-17%[59 µM],-29%,nt
CCC12CN3CC(CC)(CN(C1)C3c1cccc(OC)c1O)C2=O (stereo unspecified),25%,nt,-16%,9%[59 µM],-11%,nt
COc1ccc(OC)c(CN2CCC(C(=O)N3CCOCC3)CC2)c1,?,1%,?,10µM*,2.2µM*,14%
Oc1cccc(C(=S)N2CCCCC2)c1,-23%,-4%,-20%,32µM*,-10%[11.4 µM],22µM*
CCc1ccc(NC(=O)c2cnn(-c3c(C)cccc3C)c2C2CCN(C(=O)OC(C)(C)C)CC2)cc1,18%,nt,4%[57.1 µM],-7%[59 µM],-18%,nt
CCOc1ccccc1Nc1ccc2cc(S(=O)(=O)N3CCCCC3)ccc2n1,107%,nt,34%,?,49%,nt
CC1=C(C(=O)N2CCOCC2)C(c2ccc(O)cc2)NC(=S)N1 (stereo unspecified),31%,-3%,0%,?,-10%,?
COc1ccccc1OCc1nnc(SCC(=O)N2CCCCC2)n1-c1ccccc1,40%,4%,2%,-20%[59 µM],2%,15%
CCn1c2ccccc2c2cc(NC(=O)CN3CCCC3)ccc21,-14%,nt,-43%,?,?,6%
CCc1ccc2c(c1)/C(=N/N(C)C(=S)NC)C(=O)N2,?,-9%,10µM*,-70%[59 µM],?,?
CC(C)Cn1cnc2c(c(-c3ccccc3)c(-c3ccccc3)n2Cc2ccco2)c1=N,-16%,nt,?,?,?,-22%
CSc1ccc(-c2nc3ccc(C)cn3c2Nc2ccccc2C)cc1,63%,nt,nt,33%[59 µM],-18%,nt
CN1CCN(C(=O)C23CC4CC(C)(CC(C)(C4)C2)C3)CC1,48%,-7%,-11%,56µM*,-3%,14%
CC(C)NS(=O)(=O)c1ccc2[nH]c3nc(SCC(=O)Nc4ccc(F)c(F)c4)nnc3c2c1,36%,nt,nt,nt,-23%,nt
CC(C)(C)c1nnc(N/N=C/c2cc(Br)ccc2O)n(N)c1=O,6%,?,18µM*,5%[59 µM],22µM*,?
O=C(COc1ccccc1F)Nc1ccc2nc(SCC(=O)N3CCCC3)sc2c1,50%,nt,-34%,2%[59 µM],-10%,nt
Cc1nc2scc(C)n2c(=O)c1S(=O)(=O)Nc1ccc(N2CCN(C(=O)C(C)C)CC2)cc1,50%,nt,-11%[57.1 µM],-15%,40µM*!,-11%
SMILES,HP1b chromo inh,L3MBTL1 inh,BAZ2B block,G9a block,JMJD2A Tudor,Sfp inh
Cc1ccc(NC2Sc3ccccc3NC2=O)cc1 (stereo unspecified),45µM*,-3%,-35%,1.8µM*,50µM*,8.9µM*
CCN(CC)CCCNC(=O)c1csc(Nc2cccc3ccccc23)n1,26%,-6%,?,nt,-27%,-14%
COc1cccc(Nc2ncc3ncc(=O)n(C[C@H]4CCCO4)c3n2)c1,nt,nt,nt,7%[0.501 µM],nt,31%
Cc1ccc(Nc2nc(C(=O)N3CCC(C(=O)N4CCN(C)CC4)CC3)cs2)cc1,22%,-1%,-7%,50µM*,?,4%
CCc1cc2c(=O)n(Cc3ccco3)c(SCC(=O)N(C)C3CCS(=O)(=O)C3)nc2s1 (stereo unspecified),15%,?,-2%,?,-23%,7.9µM*
O=C(NNC(=S)NCc1ccc(Cl)cc1)c1ccc(Br)o1,13%,-19%,-9%,nt,-32%,3%
N#Cc1cc2c(nc1SCC(=O)N1CCCCC1)CCCCC2,-20%,nt,10%,2.8µM*,56µM*,56µM*
O=[S+]([O-])(c1ccc2c(c1)OCCO2)N1CCN([S+](=O)([O-])c2cc(Cl)ccc2F)CC1,nt,nt,nt,nt,-11%,nt
CCCS(=O)(=O)c1c(S(=O)(=O)CCC)c2cc(C(C)(C)C)ccn2c1C(=O)c1ccccc1,25%,nt,-10%,?,?,nt
CCc1n[nH]c(=S)n1/N=C/c1ccccc1OCc1ccc(Cl)cc1,40%,48%,-21%,nt,-10%,?
CCN1C(=O)[C@H]2[C@H]3[C@H](O)[C@H](O)C/C(=N/O[C@@H](C)c4cc(-c5c(C)cc(C)cc5C)no4)[C@@H]3CC[C@@H]2C1=O,nt,nt,nt,nt,nt,-1%
COc1ccc(S(=O)(=O)N(CC(=O)NCc2ccco2)C2CCCCC2)cc1OC,11%,-10%,-36%,-30%[12.7 µM],-36%,50µM*
COc1ccc(S(=O)(=O)N(CC(=O)NC2CC2)C2CCCCC2)cc1Cl,9%,nt,6%,-48%[12.7 µM],-8%,7%
CCN(CC)c1ccc(NS(=O)(=O)c2ccc(-c3coc(C)n3)cc2)c(C)c1,?,nt,13µM*,11µM*,25µM*,nt
Cc1nc2scc(C)n2c(=O)c1S(=O)(=O)Nc1ccc(F)cc1,-20%,nt,11%,7%,-12%,11%
Cc1ccc(/C=N/NC(=O)Cn2nc(C)c([N+](=O)[O-])c2C)o1,31%,7%,-18%,50µM*,-22%,45µM*
Cc1cc(Br)ccc1NC(=O)CN(C)C(=O)Cn1c(=O)cnc2ccccc21,?,nt,79µM*,nt,18µM*,-7%
COc1ccc(NC(=O)CN2C(=O)S/C(=C/c3cccn3-c3ccc(C(=O)O)cc3)C2=O)cc1,nt,nt,18µM*,22µM*,nt,-5%
